PERK inh: human PERK inhibition, primary cell-based screen. Q9NZJ5. CHO PERK-DD fusion, SEAP luminescence translation reporter. inhibition, % at 5.6 µM. 220,000 tested, 0.17% active;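 active means inhibition above the mean inhibition of all tested compounds plus 3 SD, set separately per screening campaign, cut at about 2.9% in these data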;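 further: PERK kinase domain activated by AP20187 dimerizer at 100 nM; 0% = DMSO with dimerizer and 100% = rapamycin at 8.4 µM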
Arbovirus inh: antivirals against arbovirus infection; arbovirus infection cell-based antiviral screen; inhibition, % at 10 µM; 200,000 tested, 0.37% active; in the data active means inhibition above about 30%
WT yeast gro inh: growth inhibition of WT yeast, mitochondrial fusion screen. mitochondrial fusion phenotypic screen, WT strain. 190,000 tested, 2.1% active. inhibition, % at 10 µM; in the data active means inhibition above about 58%; tested in S. cerevisiae
ROMK primary: modulates human ROMK potassium channel activity; P48048; Tet-inducible ROMK, thallium flux fluorescence; actives lie on both sides; B-score at 10 µM; 130,000 tested, 2% active;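 active means signal ratio slope over the read window, or its plate-corrected B-score, at least 3 SD from the plate mean, either direction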;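 further: B-score of the F/F0 ratio slope over 7 to 12 s after thallium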
* hit, by the source's call; / = no result shown. Compounds with a hit are over-represented: about 3.3% of the library has one in this group of screens.

SMILES	PERK inh	Arbovirus inh	WT yeast gro inh	ROMK primary
Cc1cccc(NC(=S)NNC(=S)NCc2ccccc2)c1	1	8	7	0.72
COc1cc(Cl)cc(/C=C/c2ccc3ccccc3n2)c1OC(C)=O	2	-32	60*	0.44
O=C(Nc1nc(-c2ccccc2)ns1)c1cccs1	0	30*	-1	/
CCOc1ccc(Cc2c(Cl)nc(SC)nc2N(C)C)cc1	0	27	58	/
COC(=O)C1CCN(C(=O)c2cc(OC)c(OC)c(OC)c2)CC1	0	8	78*	-0.13
O=C(O)C1CCCCC1C(=O)Nc1nc(-c2ccc(Cl)s2)cs1 (stereo not drawn)	1	38*	-11	-0.49
O=c1oc(-c2cc3ccccc3o2)nc2sc3c(c12)CCCC3	2	78*	4	-0.66
COc1ccc2ccccc2c1CNCCCN1CCOCC1	-1	10	21	-0.77
N=c1c2c(ncn1Cc1ccco1)Oc1c(ccc3ccccc13)C2c1ccccc1 (stereo not drawn)	-1	-31	69*	0.29
Cc1cccc(C)c1NC(=S)Nc1ccc(Cl)c(Cl)c1	-1	-18	80*	0.079
COC(=O)Nc1nnc(/C=C/c2ccccc2)s1	1	12	-4	0.61
NC(=O)c1ccc(NC(=O)COC(=O)c2c3c(nc4ccccc24)/C(=C\c2cccs2)CCC3)cc1	-1	-40	76*	0.49
COc1cc(/C=C(/C#N)c2ccc(F)cc2)ccc1Oc1ccc([N+](=O)[O-])cn1	0	4	-1	-0.24
Cc1nnc(SCc2nnc(-c3cccs3)o2)n1Cc1ccccc1	0	10	-7	1.2
COc1ccc2nccc(/C=C/c3ccnc4ccc(OC)cc34)c2c1	-2	/	/	/
COc1cccc(CC2(CO)CCCN(C/C=C/c3ccccc3OC)C2)c1 (stereo not drawn)	1	1	6	-1.1
O=C(CN1CCN(c2ccccc2)CC1)Nc1ccc(Oc2ccccc2)cc1	1	-25	60*	-0.84
CCc1nnc(NC(=O)c2cc3ccccc3oc2=O)s1	1	65*	-6	/
Cn1c(SCC(=O)N2CCCc3ccccc32)nc2cccnc21	0	-3	2	/
Cc1nnc(NC(=O)CSc2nc(N)c(NC(=O)c3cccs3)c(=O)[nH]2)s1	1	/	/	/
COc1ccc(NC(=S)NCCC(c2ccccc2)c2ccccc2)c(OC)c1	1	1	65*	/
COc1ccccc1N1CCN(C(=O)C2CCN(S(=O)(=O)c3ccc(C)cc3)CC2)CC1	0	-1	9	/
O=C(/C=C/c1ccco1)Nc1scc(-c2ccccc2)c1C(=O)O	2	/	/	/
C/C(=N\O)C(=O)NCCCn1ccnc1	1	-10	-7	2.1*
Cc1ccc(Cl)cc1N1CCN(C(=O)Cn2ccc3ccccc3c2=O)CC1	-1	-1	4	-3.6*
SMILES	PERK inh	Arbovirus inh	WT yeast gro inh	ROMK primary
Cc1cccc(-c2csc(N)c2C(=O)OC(C)C)c1	0	-15	21	0.48
C=C(C)COc1ccc(-c2[nH]ncc2-c2ccccc2)c(O)c1	1	-42	71*	/
CCOC(=O)/C(C)=N/Nc1nc(-c2ccc(NC(C)=O)cc2)cs1	-1	/	/	0.96
CCN(C(=S)NC(=O)c1ccccc1Br)C1CCCCC1	-1	-9	41	6.9*
CSc1nsc(SC)c1C(=O)O	1	3	-7	-0.058
O=C(CCCSc1nc2ccccc2[nH]1)N1CCN(c2ccc([N+](=O)[O-])cc2)CC1	1	-1	-14	-5.4*
COc1cc(Nc2nc(-c3ccccc3)c3cc(C)ccc3n2)cc(OC)c1OC	-1	-32	73*	0.033
COc1cc(/C=N/N=C(/C(=O)c2ccccc2)c2ccccc2)cc(OC)c1O	0	-37	72*	0.56
O=C(Cn1nnc(-c2cccs2)n1)NCc1ccccc1	1	-2	2	-0.3
O=C(c1cc([N+](=O)[O-])cc([N+](=O)[O-])c1)N1CCCc2ccccc21	1	-5	20	-0.72
CCOC(=O)C1=C(NC(=S)NC(=O)c2ccccc2)c2ccccc2CC1(C)CC (stereo not drawn)	-2	27	70*	0.78
Cc1ccc(-c2c(C(=O)N(C)Cc3ccccc3)oc(=O)c3ccccc23)cc1	-1	14	67*	-1.6
CC1CC(C)(C)N2C(=O)C3(Nc4ccccc4S3)c3cccc1c32 (stereo not drawn)	-1	-23	67*	0.98
CCSc1nnc(NC(=O)c2ccc(Br)s2)s1	2	31*	5	/
Cc1cccc(NC(=S)NCc2ccco2)c1C	0	14	8	-0.42
Cc1ccc(CNC(=O)CCCc2ccccc2)cc1	1	-2	7	/

Screening results deposited in PubChem by several laboratories.
